Data: PubChem BioAssay
Activity calls are given as the source filed them.

Key:
[1] = optical density shifts of acrAB sulA E. coli – strain DRC41, OD650, 48 h, E. coli filamentation inducer project, primary screen (AID 1152); conditions: higher = more signal, called active from +8 up or from −8 down;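 further: E. coli MC1000 strain DRC41 lacking acrAB efflux pump and sulA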
[2] = probe aLefty1 binding on compound microarray – biochemical, small-molecule microarray, 635/667 nm fluorescence, primary screen (AID 1153); conditions: higher = more signal;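 further: score merges spot fluorescence with signal-to-noise ratio from the scanned slide images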
[3] = plasmodial surface anion channel blockers, osmotic lysis – cell-based, P. falciparum Indochina, OD700, 1 h, primary screen (AID 1154); conditions: P. falciparum Indochina infected RBC osmotic lysis, higher = more signal, called active from +8 up or from −8 down
[4] = plasmodial surface anion channel blockers, osmotic lysis – cell-based, P. falciparum Indochina, OD700, 2 h, primary screen (AID 1155);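 further: lysis reports solute entry through the parasite surface anion channel PSAC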; conditions: P. falciparum Indochina infected erythrocytes, higher = more signal, called active from +8 up or from −8 down
[5] = changes in parasitized red cell lysis, either direction – P. falciparum Indochina, OD700, 3 h, PSAC antagonist project, primary screen (AID 1156); conditions: P. falciparum-infected erythrocytes, osmotic lysis, higher = more signal, called active from +8 up or from −8 down
[6] = plasmodial surface anion channel blockers, osmotic lysis – cell-based, P. falciparum Indochina, OD700, 18 h, primary screen (AID 1157); conditions: P. falciparum Indochina infected erythrocytes, osmotic lysis OD700, 18 h; higher = more signal, called active from +8 up or from −8 down
[7] = S6 kinase pathway phospho-S6 level changes – cell-based, A549, cytoblot, luminescence, serum-stimulated, primary screen (AID 1158); conditions: 5 h, higher = more signal;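 further: serum-stimulated A549 lung adenocarcinoma cells; signal is phosphorylated S6 detected by cytoblot immunostaining with HRP secondary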
[8] = target: NADPH oxidase 2 (Homo sapiens) (UniProt P04839); test: compounds shifting NOX2 Amplex Red fluorescence – cell-based, HEK293-NOX2, PMA-stimulated, NOX inhibitor project, primary screen (AID 1159); conditions: 45 min, higher = more signal, called active from +8 up or from −8 down; further: test concentration not given here
Chain of NADPH oxidase 2 (Homo sapiens) (P04839 whole entry, looked up): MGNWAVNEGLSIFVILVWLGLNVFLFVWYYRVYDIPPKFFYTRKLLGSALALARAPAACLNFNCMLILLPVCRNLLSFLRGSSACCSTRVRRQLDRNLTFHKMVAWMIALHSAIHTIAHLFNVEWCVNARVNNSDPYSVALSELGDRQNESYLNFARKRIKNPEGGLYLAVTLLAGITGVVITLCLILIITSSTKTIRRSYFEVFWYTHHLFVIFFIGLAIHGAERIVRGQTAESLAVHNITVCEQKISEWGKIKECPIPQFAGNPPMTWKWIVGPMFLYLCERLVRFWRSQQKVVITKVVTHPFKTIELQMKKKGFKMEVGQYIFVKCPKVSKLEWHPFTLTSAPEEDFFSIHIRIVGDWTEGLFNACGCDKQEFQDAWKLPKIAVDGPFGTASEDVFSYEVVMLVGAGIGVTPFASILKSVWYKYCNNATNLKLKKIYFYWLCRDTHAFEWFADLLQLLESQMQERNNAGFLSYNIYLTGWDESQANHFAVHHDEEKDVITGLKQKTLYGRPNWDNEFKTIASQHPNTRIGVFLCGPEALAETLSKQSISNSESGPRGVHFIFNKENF

[9] = target: NADPH oxidase 4 (Homo sapiens) (UniProt Q9NPH5); test: compounds shifting NOX4 Amplex Red fluorescence – cell-based, HEK293-NOX4, tetracycline-induced, NOX inhibitor project, primary screen (AID 1160); conditions: HEK293-NOX4, Amplex Red H2O2 fluorescence, 45 min; higher = more signal, called active from +8 up or from −8 down
Chain of NADPH oxidase 4 (Homo sapiens) (Q9NPH5 whole entry, looked up): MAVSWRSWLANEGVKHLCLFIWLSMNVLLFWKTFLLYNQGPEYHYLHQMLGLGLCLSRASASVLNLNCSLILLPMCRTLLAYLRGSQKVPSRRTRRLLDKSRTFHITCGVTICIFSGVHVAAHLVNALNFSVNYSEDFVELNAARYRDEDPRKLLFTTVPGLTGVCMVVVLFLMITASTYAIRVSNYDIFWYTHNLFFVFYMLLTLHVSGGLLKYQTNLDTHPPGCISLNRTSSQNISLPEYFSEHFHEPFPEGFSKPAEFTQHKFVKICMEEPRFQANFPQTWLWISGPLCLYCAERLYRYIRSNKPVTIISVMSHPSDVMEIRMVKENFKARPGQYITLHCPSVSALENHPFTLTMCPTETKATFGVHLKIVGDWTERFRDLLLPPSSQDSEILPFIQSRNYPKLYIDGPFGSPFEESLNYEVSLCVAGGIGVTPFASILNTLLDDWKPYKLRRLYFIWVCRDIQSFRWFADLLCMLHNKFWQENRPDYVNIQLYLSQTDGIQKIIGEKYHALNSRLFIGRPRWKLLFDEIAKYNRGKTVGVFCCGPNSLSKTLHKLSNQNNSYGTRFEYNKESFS

[10] = target: NADPH oxidase 5 (Homo sapiens) (UniProt Q96PH1); test: compounds shifting NOX5 Amplex Red fluorescence – cell-based, HEK293-NOX5, NOX inhibitor project, primary screen (AID 1161); conditions: HEK293-NOX5, ionomycin, 45 min, higher = more signal
Chain of NADPH oxidase 5 (Homo sapiens) (Q96PH1 whole entry, looked up): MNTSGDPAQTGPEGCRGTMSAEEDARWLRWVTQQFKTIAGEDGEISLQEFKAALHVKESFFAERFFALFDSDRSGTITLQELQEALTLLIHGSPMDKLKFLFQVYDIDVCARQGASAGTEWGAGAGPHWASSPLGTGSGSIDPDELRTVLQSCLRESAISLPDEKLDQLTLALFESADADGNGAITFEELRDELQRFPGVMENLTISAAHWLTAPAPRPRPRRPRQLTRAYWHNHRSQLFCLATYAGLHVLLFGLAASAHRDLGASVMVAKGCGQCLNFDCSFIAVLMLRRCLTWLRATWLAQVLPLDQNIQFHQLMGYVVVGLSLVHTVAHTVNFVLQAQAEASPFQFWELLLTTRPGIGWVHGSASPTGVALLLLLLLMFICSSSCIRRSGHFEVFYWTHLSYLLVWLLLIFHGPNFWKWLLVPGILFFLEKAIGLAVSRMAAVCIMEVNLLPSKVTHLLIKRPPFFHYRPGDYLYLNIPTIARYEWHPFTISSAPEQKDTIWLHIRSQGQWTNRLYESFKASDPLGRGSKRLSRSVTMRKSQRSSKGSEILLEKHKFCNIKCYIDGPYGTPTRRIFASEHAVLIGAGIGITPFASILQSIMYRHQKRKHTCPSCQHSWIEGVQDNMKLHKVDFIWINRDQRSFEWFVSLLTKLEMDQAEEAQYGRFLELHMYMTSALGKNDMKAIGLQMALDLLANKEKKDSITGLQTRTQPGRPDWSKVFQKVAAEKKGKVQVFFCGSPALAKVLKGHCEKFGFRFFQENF

[11] = compound effects on lung adenocarcinoma cell viability – A549, calcein-AM fluorescence, 48 h, basal, profiling panel (AID 1162); conditions: higher = more signal; further: test concentration not given here
[12] = compound effects on differentiated 3T3-L1 adipocyte viability – cell-based, 3T3-L1 adipocytes, calcein-AM fluorescence, 48 h, basal, profiling panel (AID 1163); conditions: 3T3-L1 adipocytes viability, higher = more signal; further: test concentration not given here
[13] = compound effects on hepatocellular carcinoma cell viability – HepG2, calcein-AM fluorescence, 48 h, basal, profiling panel (AID 1164); conditions: higher = more signal; further: test concentration not given here
[14] = compound effects on multiple myeloma cell viability – MM1S, calcein-AM fluorescence, 48 h, basal, profiling panel (AID 1165); conditions: higher = more signal; further: test concentration not given here
[15] = calcein-AM signal in unstimulated myeloma cells – cell-based, calcein-AM fluorescence, 48 h, PK04 Diversity Set, profiling panel (AID 1166); conditions: RPMI8226 myeloma viability, higher = more signal;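 further: cells grown under basal conditions without added stimulus; test concentration not given here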
[16] = JC-1 mitochondrial signal, unstimulated HepG2 cells – cell-based, JC-1 fluorescence, 24 h, 100 nL compound, profiling panel (AID 1167); conditions: HepG2 mitochondrial potential, higher = more signal; further: test concentration not given here
[17] = JC-1 mitochondrial signal, unstimulated adipocytes – cell-based, JC-1 fluorescence, 3T3-L1 adipocytes, 24 h, 100 nL compound, profiling panel (AID 1168); conditions: JC-1 mitochondrial fluorescence, higher = more signal, called active from +8 up or from −8 down; further: test concentration not given here
[18] = JC-1 mitochondrial signal, unstimulated myeloma cells – cell-based, JC-1 fluorescence, RPMI8226, 24 h, 100 nL compound, profiling panel (AID 1169); conditions: JC-1 mitochondrial potential fluorescence, higher = more signal; further: test concentration not given here
[19] = JC-1 mitochondrial signal, unstimulated MM1S myeloma – cell-based, JC-1 fluorescence, 24 h, 100 nL compound, profiling panel (AID 1170); conditions: MM1S mitochondrial potential, higher = more signal; further: test concentration not given here
[20] = resazurin metabolic signal in A549 cells – cell-based, resazurin fluorescence, 24 h, PK04 Diversity Set, profiling panel (AID 1171); conditions: A549 viability, higher = more signal, called active from +8 up or from −8 down; further: test concentration not given here

Row | Compound | z-score [1] | composite z-score [2] | z-score [3] | z-score [4] | z-score [5] | z-score [6] | z-score [7] | z-score [8] | z-score [9] | z-score [10] | z-score [11] | z-score [12] | z-score [13] | z-score [14] | z-score [15] | z-score [16] | z-score [17] | z-score [18] | z-score [19] | z-score [20]
1 | O=C1O[C@H](c2ccccc2)[C@H](c2ccccc2)N2[C@H]1[C@@H](C(=O)N1CCN(c3ncccn3)CC1)[C@]1(C(=O)Nc3ccccc31)[C@H]2c1ccc(OCCO)cc1 | 2.64 (inactive) | -0.0221 | 7.83 (inactive) | 0.395 (inactive) | 0.81 (inactive) | -1.32 (inactive) | 2.11 | 0.192 (inactive) | -1.33 (inactive) | -2.84 | 0.404 | 1.35 | 0.121 | 0.0498 | -2.17 | -0.592 | 1.53 (inactive) | -1.16 | -0.537 | 1.18 (inactive)
2 | CS(=O)(=O)CCOC(=O)C1=CC(CCCO)=CC(c2cccs2)N(Cc2cc3c(cc2Br)OCO3)C=C1C(=O)OCCS(C)(=O)=O (stereo not given) | 0.702 (inactive) | -0.0767 | 5.62 (inactive) | 0.944 (inactive) | 1.85 (inactive) | 0.479 (inactive) | 0.252 | -2.11 (inactive) | -1.1 (inactive) | -1.41 | 1.55 | 0.46 | 0.392 | -0.121 | 0.377 | 1.09 | 0.252 (inactive) | -0.308 | -0.579 | 0.885 (inactive)
3 | NCCCCCNC(=O)[C@H]1C[C@H]2C(=O)NCC(=O)N2[C@H]1c1cccc(OCCO)c1 | 1.5 (inactive) | -0.505 | 2.03 (inactive) | 0.508 (inactive) | 2.65 (inactive) | 0.0799 (inactive) | 0.753 | 0.972 (inactive) | 1.02 (inactive) | 1.39 | 1.5 | 0.118 | 0.79 | 0.892 | 0.857 | 0.538 | 1.18 (inactive) | -0.164 | -0.158 | 0.547 (inactive)
4 | COc1cc2c(cc1O)C(C)N(Cc1cccc(OC(F)(F)F)c1)CC2 (stereo not given) | 0.126 (inactive) | -0.0015 | 2.96 (inactive) | 0.328 (inactive) | 2.09 (inactive) | 0.573 (inactive) | -0.0952 | -3.51 (inactive) | -2.46 (inactive) | -3.03 | -0.762 | 0.815 | -1.51 | -2.34 | -2 | 0.0471 | -0.793 (inactive) | 0.0842 | -1.24 | 0.849 (inactive)
5 | CCCCC=C[C@@H](NC(=O)c1cccs1)c1ccccc1 | -1.05 (inactive) | 0.762 | 4.38 (inactive) | 0.669 (inactive) | 0.66 (inactive) | 1.38 (inactive) | 0.221 | -0.99 (inactive) | -0.568 (inactive) | 1.18 | -2.03 | -0.906 | -1.92 | -1.66 | -4.69 | -0.503 | 0.482 (inactive) | -0.817 | -1.73 | -1.49 (inactive)
6 | CC(=O)NCCCC[C@@H]1NC(=O)[C@@H]2C[C@H](C(=O)NCCCCN(C)C)[C@H](c3ccc(O)cc3)N2C1=O | 1.62 (inactive) | -0.29 | 0.453 (inactive) | -0.233 (inactive) | 1.13 (inactive) | 0.153 (inactive) | -0.051 | 0.0273 (inactive) | 0.192 (inactive) | 0.546 | 1.42 | -0.582 | 0.374 | 0.213 | 0.93 | 0.709 | 1.05 (inactive) | -0.293 | -0.504 | 0.854 (inactive)
7 | COCCOC(=O)N1C(=O)[C@@]2(c3cc(C#CCCO)ccc31)[C@H](C(=O)NC[C@H](O)c1ccccc1)[C@H]1C(=O)O[C@H](c3ccccc3)[C@H](c3ccccc3)N1[C@@H]2c1ccc(O)cc1 | 1.53 (inactive) | 0.0509 | 1.35 (inactive) | 0.706 (inactive) | -0.365 (inactive) | 0.435 (inactive) | 0.391 | 0.745 (inactive) | 0.698 (inactive) | 1.21 | 0.292 | 0.0669 | 0.289 | 0.715 | 0.568 | 0.467 | -0.734 (inactive) | 0.571 | -0.446 | 0.224 (inactive)
8 | CCCCC(O)C1C=CC2C(=O)N(C3CCCCC3)C(=O)C2N1Nc1ccc(OC)cc1 (stereo not given) | -0.436 (inactive) | 0.366 | 3 (inactive) | 1.24 (inactive) | 0.517 (inactive) | 0.684 (inactive) | -0.62 | -0.937 (inactive) | -2.06 (inactive) | -1.43 | -0.875 | 0.325 | -0.572 | 0.0802 | -1.22 | -0.307 | -0.109 (inactive) | -0.111 | 0.024 | 0.112 (inactive)
9 | NCCCCCCNC(=O)[C@H]1C[C@H]2C(=O)NCC(=O)N2[C@H]1c1cccc(OCCO)c1 | 1.17 (inactive) | 0.119 | 1.68 (inactive) | -0.0225 (inactive) | -1.63 (inactive) | 0.202 (inactive) | 0.384 | 0.719 (inactive) | 0.513 (inactive) | 1.36 | 2.15 | -0.143 | 0.674 | -0.0318 | 0.554 | 2.48 | -0.194 (inactive) | -0.417 | 0.535 | 1.34 (inactive)
